# Measured values: PubChem BioAssay (NCATS)
# “And” between values parts separate entries of the source, which are not always exact repeats. Identical values can stand only once. Results filed as inconclusive are left out. Entries that show only a call come without a potency. The source made the active and inactive calls. Unless noted, calls follow the shape of the dose curve; as a rule, active = well fitted curve in the direction sought with a large enough effect; inconclusive = small, poorly fitted or top-dose-only effect, or another doubt; inactive = no such curve, though single readings can be large; an effect the other way counts as inactive or inconclusive. Where a SMILES comes first, the peptide text is derived from it. [ ]: non-standard residue; d: D form. Nle = CCCC[C@H](N)C(=O)O
# Tests used:
# [1] = system: Zika virus NS2B-NS3 protease; assay: Primary screen GU AMC qHTS for Zika virus inhibitors (AID 1347154); also: nearly all actives have a fitted effect of over 70% in size
# Method in brief: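 Unlinked Zika NS2B hydrophilic domain/NS3 protease domain noncovalent complex (25 nM final) in 10 mM Tris-HCl pH 8.0, 0.01% Tween 20, with AMC peptide substrate. Fluorescence (ex 340, em 450 nm) change over 15 min, room temperature; percent inhibition fitted to 4-parameter Hill equation.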
# [2] = Primary qHTS for small molecule stabilizers of the endoplasmic reticulum resident proteome: Secreted ER Calcium Modulated Protein (SERCaMP) assay (AID 1508630); also: potency is read from the fitted curve at half-maximal effect
# Method in brief: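 GLuc-SERCaMP-expressing SH-SY5Y cells, pretreated 16 h with compound, are challenged with thapsigargin to empty ER calcium stores; after 4 h, coelenterazine is added directly to the medium and luminescence is imaged.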
# [3] = AP1 Signaling Pathway (AID 357; active = well fitted curve in either direction with a large enough effect, not every such curve was filed as active); settings: ME-180 AP-1-bla reporter, EGF-induced, beta-lactamase ratio, 5 h
# Method in brief: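 ME-180 cells with beta-lactamase reporter under AP-1 response element, stimulated with EC50 EGF; compounds tested in titration series, 5 h at 37 °C. CCF4 substrate added 2.5 h at room temperature; 460/530 nm emission ratio gave %activity and AC50.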
# [4] = target: Cytochrome P450 1A2 (Homo sapiens) (UniProt P05177); assay: p450-cyp1a2 (AID 410; calls by dose curve)
# Cytochrome P450 1A2 (Homo sapiens), sequence (P05177 whole entry, looked up): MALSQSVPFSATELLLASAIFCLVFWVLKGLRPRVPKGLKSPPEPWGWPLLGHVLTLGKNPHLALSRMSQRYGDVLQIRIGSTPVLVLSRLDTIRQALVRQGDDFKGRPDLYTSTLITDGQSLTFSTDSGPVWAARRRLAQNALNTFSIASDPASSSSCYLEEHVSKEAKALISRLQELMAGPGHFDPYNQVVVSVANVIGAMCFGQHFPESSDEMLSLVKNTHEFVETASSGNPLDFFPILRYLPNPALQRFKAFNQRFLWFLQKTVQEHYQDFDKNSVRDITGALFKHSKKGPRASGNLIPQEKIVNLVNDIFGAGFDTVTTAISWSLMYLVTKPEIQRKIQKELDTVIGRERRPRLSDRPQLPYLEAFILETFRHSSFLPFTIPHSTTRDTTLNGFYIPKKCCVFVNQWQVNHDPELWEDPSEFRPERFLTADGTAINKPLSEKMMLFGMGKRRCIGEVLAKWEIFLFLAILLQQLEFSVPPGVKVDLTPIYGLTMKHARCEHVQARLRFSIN
# Method in brief: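 Inhibition was calculated relative to 57 uM furafylline (full inhibition). The reaction used human CYP1A2 at 20nM with Luciferin-ME at its Km, 100uM, driven by an NADPH-regenerating system for 60 min at room temperature.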
# [5] = NFAT Signaling Pathway (AID 444; active = well fitted curve in either direction with a large enough effect, not every such curve was filed as active;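 also: carbachol stimulus at about its EC50 of 1 µM final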); settings: Jurkat NFAT-bla M1, carbachol, beta-lactamase ratio, 5 h; at 38 µM (top of the series)
# Method in brief: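 Jurkat cells carrying an NFAT-driven β-lactamase reporter and co-transfected muscarinic M1 receptor were treated with compound plus carbachol (1 uM final, an EC50 level) for 5 h at 37 °C. CCF4 loading followed for 1 h at RT; 460/530 nm ratio gave %activity.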
# [6] = Stat Signaling Pathway (AID 446; active = well fitted curve in either direction with a large enough effect, not every such curve was filed as active;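 also: ME-180 cervical cancer cells given 40 pM IL-6 alongside compound; SIE-controlled beta-lactamase reporter measured as 460/530 nm FRET emission ratio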); settings: ME-180 SIE beta-lactamase reporter, IL-6 stimulated, 5 h
# Method in brief: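 ME-180 SIE-bla cells; overnight plating; cpd + IL-6 40 pM, 5 h, 37 C; LiveBLAzer 2.5 h RT; 460/530 nm emission ratio. Normalized to 300 pM IL-6 and 125 nM JAK inhibitor controls.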
# [7] = target: Glucocorticoid receptor (Homo sapiens) (UniProt P04150); assay: GR-GFP Redistribution (AID 450;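 active = compounds whose dose series gives a full or clear partial fitted curve of increased nuclear translocation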; also: potency is read from the fitted curve at half-maximal effect); settings: U2OS GR-GFP nuclear translocation, laser cytometry, 2 h
# Glucocorticoid receptor (Homo sapiens), sequence (P04150 whole entry, looked up, the tested form may be a part): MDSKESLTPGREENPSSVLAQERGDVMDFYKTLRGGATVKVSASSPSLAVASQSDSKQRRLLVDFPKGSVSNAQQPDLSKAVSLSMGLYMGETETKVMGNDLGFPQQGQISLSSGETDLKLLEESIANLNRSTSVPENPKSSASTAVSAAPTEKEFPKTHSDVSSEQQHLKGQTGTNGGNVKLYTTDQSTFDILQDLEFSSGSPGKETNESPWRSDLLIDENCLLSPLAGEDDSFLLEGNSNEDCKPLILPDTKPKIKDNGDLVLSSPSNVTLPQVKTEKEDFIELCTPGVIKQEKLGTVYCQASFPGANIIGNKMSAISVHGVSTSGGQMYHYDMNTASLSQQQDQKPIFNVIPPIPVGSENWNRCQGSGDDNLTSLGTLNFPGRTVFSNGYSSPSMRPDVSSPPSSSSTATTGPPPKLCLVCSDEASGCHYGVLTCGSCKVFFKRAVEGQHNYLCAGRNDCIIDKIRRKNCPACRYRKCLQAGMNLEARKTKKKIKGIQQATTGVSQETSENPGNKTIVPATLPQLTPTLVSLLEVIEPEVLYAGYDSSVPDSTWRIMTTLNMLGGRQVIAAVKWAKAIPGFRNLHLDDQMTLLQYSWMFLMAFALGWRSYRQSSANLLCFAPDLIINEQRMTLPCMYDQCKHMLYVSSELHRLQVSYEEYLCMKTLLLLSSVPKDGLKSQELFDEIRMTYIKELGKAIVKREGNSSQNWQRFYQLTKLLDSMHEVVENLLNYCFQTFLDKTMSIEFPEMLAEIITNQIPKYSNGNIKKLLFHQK
# [8] = target: Glucocorticoid receptor (Homo sapiens) (UniProt P04150); assay: GR-EFC Redistribution (AID 451; calls by dose curve; also: potency is read from the fitted curve at half-maximal effect); settings: CHO-K1 GR-EFC translocation, beta-gal luminescence, 2 h
# Method in brief: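 CHO-K1 cells stably expressing nuclear-localized β-gal enzyme acceptor and GR fused C-terminally to the enzyme donor fragment; ligand-driven nuclear translocation restores β-gal by complementation. Compounds titrated up to 46 uM final, 2 h at 37 °C; luminescence read.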
# [9] = target: Mitogen-activated protein kinase 10 (Mus musculus) (UniProt Q61831); assay: JNK3 AlphaScreen Assay (AID 530; active = well fitted curve in either direction with a large enough effect, not every such curve was filed as active;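 also: kinase came from lysate of stimulated human HepG2 cells; signal reports phosphorylation of biotinylated GST-cJun 1-79 at Ser73 with 10 µM ATP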)
# Method in brief: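 JNK3 came from HepG2 lysates pre-activated with IL-1beta and TNF-alpha and phosphorylated biotinylated GST-cJun (1-79) at 10 uM ATP, pH 7.6, room temperature. Compounds were titrated. AlphaScreen signal used anti-phospho-cJun (Ser73) antibody.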
# [10] = target: 3',5'-cyclic-AMP phosphodiesterase 4B (Homo sapiens) (UniProt Q07343); assay: qHTS Assay for Inhibitors of PDE-IV (AID 607; active = well fitted activation curve with a large enough effect in the main read-out, with a control signal flat, not every such curve was filed as active)
# 3',5'-cyclic-AMP phosphodiesterase 4B (Homo sapiens), sequence (Q07343 whole entry, looked up): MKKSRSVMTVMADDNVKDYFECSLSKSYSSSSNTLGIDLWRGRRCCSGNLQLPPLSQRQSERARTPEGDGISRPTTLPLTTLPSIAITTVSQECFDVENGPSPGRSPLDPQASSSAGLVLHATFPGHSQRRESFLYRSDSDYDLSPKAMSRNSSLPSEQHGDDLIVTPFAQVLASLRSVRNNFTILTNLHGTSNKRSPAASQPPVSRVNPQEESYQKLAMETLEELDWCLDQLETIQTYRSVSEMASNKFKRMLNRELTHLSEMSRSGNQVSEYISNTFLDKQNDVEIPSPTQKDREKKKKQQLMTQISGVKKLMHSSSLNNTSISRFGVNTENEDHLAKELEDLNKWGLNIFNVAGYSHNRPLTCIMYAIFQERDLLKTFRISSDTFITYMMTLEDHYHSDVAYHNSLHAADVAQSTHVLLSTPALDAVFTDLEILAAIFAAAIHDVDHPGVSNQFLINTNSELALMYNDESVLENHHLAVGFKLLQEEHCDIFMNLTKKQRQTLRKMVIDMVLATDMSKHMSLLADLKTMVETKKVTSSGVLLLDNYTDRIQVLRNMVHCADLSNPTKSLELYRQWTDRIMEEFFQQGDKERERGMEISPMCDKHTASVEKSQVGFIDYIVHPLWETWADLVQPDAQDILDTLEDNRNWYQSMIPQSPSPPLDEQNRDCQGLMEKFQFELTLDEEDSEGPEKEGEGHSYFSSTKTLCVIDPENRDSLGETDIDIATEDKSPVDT
# Method in brief: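 ACTOne HEK293 cells carry a modified cAMP-gated CNG channel and express endogenous PDE4; plated 1000 cells/well, compounds up to 22.9 uM final. Membrane-potential dye fluorescence (ex 535/em 590) was read; parental cells received 10 uM forskolin + 100 uM RO 20-1724.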
# [11] = target: Guanine nucleotide-binding protein G(i) subunit alpha-1 (Homo sapiens) (UniProt P63096); assay: qHTS Assay for Inhibitors of RGS12 GoLoco Motif Activity (Green Fluorophore) (AID 879);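 also: negative values mean loss of peptide binding seen as reduced polarization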
# Guanine nucleotide-binding protein G(i) subunit alpha-1 (Homo sapiens), sequence (P63096 whole entry, looked up): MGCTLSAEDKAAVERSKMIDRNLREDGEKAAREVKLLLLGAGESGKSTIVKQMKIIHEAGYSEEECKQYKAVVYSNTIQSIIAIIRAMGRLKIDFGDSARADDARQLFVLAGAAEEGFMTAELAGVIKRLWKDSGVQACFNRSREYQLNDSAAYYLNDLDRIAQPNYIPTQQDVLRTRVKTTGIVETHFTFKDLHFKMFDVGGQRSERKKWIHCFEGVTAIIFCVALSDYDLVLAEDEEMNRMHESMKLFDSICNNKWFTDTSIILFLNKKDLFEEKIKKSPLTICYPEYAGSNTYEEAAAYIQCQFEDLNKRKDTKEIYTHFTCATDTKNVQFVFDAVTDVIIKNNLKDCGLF
# Method in brief: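 Fluorescence polarization assay: 50 nM Gαi1 with 10 nM FITC-labeled RGS12 GoLoco peptide in 10 mM Tris pH 7.5, 150 mM NaCl, 0.1 mM GDP, 0.05% NP40, 10 min at room temperature with compound.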
# [12] = qHTS Assay for Identification of Small Molecule Antagonists for NFkB Signaling Pathway (AID 895; active = well fitted inhibition curve with a large enough effect in the signal ratio, with a control signal flat, not every such curve was filed as active; the % refers to the signal ratio)
# Method in brief: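 NFkB-bla ME-180 cervical carcinoma cells with beta-lactamase reporter under NFkB response element; compounds added, then TNF alpha at 10 pM final (EC50), 5 h at 37 C. LiveBLAzer substrate 2 h, room temperature; emission 460/530 nm at 405 nm excitation.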
# [13] = target: Cytochrome P450 2C19 (Homo sapiens) (UniProt P33261); assay: qHTS Assay for Inhibitors and Substrates of Cytochrome P450 2C19 (AID 899); also: nearly all actives have a fitted effect of over 60% in size
# Method in brief: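 NADPH-dependent conversion of Luciferin-H EGE (10uM, at KM) by 5nM enzyme in 50mM KPO4, 60 min at 37C following 10 min compound preincubation. Stopped with luciferin detection buffer; luminescence read after 20 min.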
# [14] = qHTS Assay for Identification of Small Molecule Agonists for Thrombopoietin (TPO) Signaling Pathway (AID 917)
# Method in brief: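 IL-3-dependent murine pro-B Ba/F3 cells, stably transfected with human TPO receptor and GpIIb-promoter luciferase, are incubated 24 hrs at 37 C with test compound and 26 pM TPO; luciferase signal is read after 10 min at room temperature.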
# [15] = target: Muscarinic acetylcholine receptor M1 (Rattus norvegicus) (UniProt P08482); assay: qHTS Assay for Antagonists of Acetylcholine Muscarinic M1 Receptor: Measurement of IP-One Response (AID 944); also: nearly all actives have a fitted effect of over 75% in size
# Muscarinic acetylcholine receptor M1 (Rattus norvegicus), sequence (P08482 whole entry, looked up): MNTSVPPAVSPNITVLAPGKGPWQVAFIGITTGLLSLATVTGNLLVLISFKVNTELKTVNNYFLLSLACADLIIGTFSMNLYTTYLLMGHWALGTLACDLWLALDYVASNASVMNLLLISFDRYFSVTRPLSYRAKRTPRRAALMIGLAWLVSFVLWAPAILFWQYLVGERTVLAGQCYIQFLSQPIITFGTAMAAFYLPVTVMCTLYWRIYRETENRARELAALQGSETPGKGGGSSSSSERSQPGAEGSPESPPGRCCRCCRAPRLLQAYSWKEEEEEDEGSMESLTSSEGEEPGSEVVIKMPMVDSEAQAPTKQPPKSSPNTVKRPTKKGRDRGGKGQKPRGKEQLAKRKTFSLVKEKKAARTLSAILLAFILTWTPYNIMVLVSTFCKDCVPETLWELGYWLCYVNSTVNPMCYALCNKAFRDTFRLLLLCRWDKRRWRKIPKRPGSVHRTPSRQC
# Method in brief: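 Steps: plate transfected CHO-M1 cells overnight; add test compound, 10 min; add carbachol (200 nM, EC80) in stimulation buffer with LiCl; incubate 30 min; add labelled IP1 tracer and anti-IP1 antibody in lysis buffer; read HTRF after 10 min.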
# [16] = target: Pyruvate kinase PKM (Homo sapiens) (UniProt P14618); assay: qHTS Assay for Activators of Human Muscle Pyruvate Kinase (AID 954; active = well fitted curve in the direction sought with a large enough effect, not every such curve was filed as active)
# Pyruvate kinase PKM (Homo sapiens), sequence (P14618 whole entry, looked up): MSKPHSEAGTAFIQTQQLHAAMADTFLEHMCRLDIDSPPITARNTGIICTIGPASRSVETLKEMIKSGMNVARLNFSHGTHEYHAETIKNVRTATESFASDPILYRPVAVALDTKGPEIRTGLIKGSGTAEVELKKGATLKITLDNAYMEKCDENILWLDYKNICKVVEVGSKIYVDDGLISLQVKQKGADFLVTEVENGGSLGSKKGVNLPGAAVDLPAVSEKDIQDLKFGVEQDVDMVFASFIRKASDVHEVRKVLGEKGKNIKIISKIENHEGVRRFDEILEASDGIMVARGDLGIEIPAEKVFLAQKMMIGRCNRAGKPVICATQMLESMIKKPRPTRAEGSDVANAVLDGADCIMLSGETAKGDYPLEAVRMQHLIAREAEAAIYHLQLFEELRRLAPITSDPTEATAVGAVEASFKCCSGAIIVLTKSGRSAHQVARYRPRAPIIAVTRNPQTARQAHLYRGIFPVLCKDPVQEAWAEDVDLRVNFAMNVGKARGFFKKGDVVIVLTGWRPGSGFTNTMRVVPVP
# Method in brief: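 Luminescence from a luciferase ATP-detection/stop reagent reported PKM2 activity. Reactions contained 0.1 nM purified human enzyme, 0.5 mM PEP, 0.1 mM ADP and 7 mM MgCl2 at pH 7.2, run 1 h at RT.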
# [17] = target: alpha-glucosidase (Oryza sativa, rice) (UniProt Q653V4); assay: Counterscreen for Glucocerebrosidase Inhibitors: qHTS Assay for Rice alpha-Glucosidase at pH 5.0 (AID 997)
# Method in brief: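 Rice alpha-glucosidase (4 nM final) with 400 uM 4-methylumbelliferyl-alpha-D-glucopyranoside in citrate buffer pH 5.0, 20 min at room temperature, stopped at pH 10; fluorescence 365/440 nm, compounds 0.7 nM–77 uM, AC50 from Hill fits.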
# [18] = qHTS Assay for Lipid Storage Modulators (AID 1519; calls by dose curve); settings: Drosophila S3 cells, BODIPY lipid droplet/cell ratio, laser cytometry, cells loaded with oleic acid
# Method in brief: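 Cells seeded at 5,000 per well were treated with compounds over a concentration series and loaded with oleic acid (400 uM, as added). Lipid droplet fluorescence (488 nm excitation, 500-530 nm channel) was read by laser-scanning cytometry and normalized to 20 uM Triacsin C.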
# [19] = target: Ubiquitin carboxyl-terminal hydrolase 1 (Homo sapiens) (UniProt O94782); assay: Inhibitors of USP1/UAF1: Pilot qHTS (AID 504865);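 also: rhodamine fluorescence freed from ubiquitin-rhodamine substrate followed over time; top concentration of the series differs between compounds; nearly all actives have a fitted effect of over 35% in size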
# Ubiquitin carboxyl-terminal hydrolase 1 (Homo sapiens), sequence (O94782 whole entry, looked up): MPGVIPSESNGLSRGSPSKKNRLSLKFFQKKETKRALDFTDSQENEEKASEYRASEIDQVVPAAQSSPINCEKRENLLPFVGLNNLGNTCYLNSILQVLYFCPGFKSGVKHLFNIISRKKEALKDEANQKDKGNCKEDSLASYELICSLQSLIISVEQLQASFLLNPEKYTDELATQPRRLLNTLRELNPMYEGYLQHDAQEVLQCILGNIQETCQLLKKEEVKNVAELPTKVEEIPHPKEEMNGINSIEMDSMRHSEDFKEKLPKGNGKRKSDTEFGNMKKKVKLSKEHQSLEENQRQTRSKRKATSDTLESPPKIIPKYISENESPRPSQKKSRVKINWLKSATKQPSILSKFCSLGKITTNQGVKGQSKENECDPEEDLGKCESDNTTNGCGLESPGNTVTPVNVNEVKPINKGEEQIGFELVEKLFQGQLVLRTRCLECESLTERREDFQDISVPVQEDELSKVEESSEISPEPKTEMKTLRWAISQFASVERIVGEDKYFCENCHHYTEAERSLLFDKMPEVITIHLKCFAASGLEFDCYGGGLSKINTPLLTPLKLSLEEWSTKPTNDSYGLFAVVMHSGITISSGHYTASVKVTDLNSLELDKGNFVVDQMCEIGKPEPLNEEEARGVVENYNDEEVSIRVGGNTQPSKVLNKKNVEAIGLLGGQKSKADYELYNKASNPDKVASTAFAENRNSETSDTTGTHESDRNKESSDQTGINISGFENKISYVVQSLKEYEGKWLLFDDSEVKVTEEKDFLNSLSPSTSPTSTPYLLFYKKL
# Method in brief: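 Enzyme-free wells gave the negative control, while test wells held 1nM USP1/UAF1 preincubated with compound for 15 min at room temperature. Ub-Rho at 150nM final started the reaction, and fluorescence at 480/540 nm was recorded kinetically.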
# [20] = target: DNA dC->dU-editing enzyme APOBEC-3G (Homo sapiens) (UniProt Q9HC16); assay: qHTS for inhibitors of Vif-A3G interactions: Validation (AID 588379)
# DNA dC->dU-editing enzyme APOBEC-3G (Homo sapiens), sequence (Q9HC16 whole entry, looked up): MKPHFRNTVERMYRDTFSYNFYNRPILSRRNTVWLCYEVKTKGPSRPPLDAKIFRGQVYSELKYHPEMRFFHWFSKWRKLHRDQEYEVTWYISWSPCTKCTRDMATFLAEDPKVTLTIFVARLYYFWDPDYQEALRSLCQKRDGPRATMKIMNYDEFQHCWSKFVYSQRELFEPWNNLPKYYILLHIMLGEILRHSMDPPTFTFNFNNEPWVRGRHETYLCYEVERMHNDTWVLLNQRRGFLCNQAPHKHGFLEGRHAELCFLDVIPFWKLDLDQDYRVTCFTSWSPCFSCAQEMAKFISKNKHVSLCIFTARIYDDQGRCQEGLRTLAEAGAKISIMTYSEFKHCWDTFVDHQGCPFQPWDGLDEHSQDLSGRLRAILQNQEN
# Method in brief: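 HeLa cells stably expressing Vif and A3G-eYFP, 700 cells/well, incubated overnight at 37 deg C, then exposed to compound overnight at 37 deg C. Inhibition of Vif-mediated degradation read as increased yellow fluorescence (Ex 488/Em 500-530) by laser-scanning cytometry.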
smiles,measurement,setting,value
COc1ccc(/C=C/C(=O)CC(=O)/C=C/c2cccc(O)c2OC)cc1O,Potency,[1],inactive
same,Potency,[2],inactive
C[C@@H](O)CNC(C)(C)CC(=O)N[C@@H]1CCc2ccccc2N(Cc2ccc(-c3ccccc3-c3nn[nH]n3)cc2)C1=O,Potency,[1],inactive
same,Potency,[2],inactive
NCC(O)COc1cccc2ccccc12 (stereo unspecified),Potency,[1],inactive
same,Potency,[2],inactive
NC(C(=O)O)c1cccc(O)c1 (stereo unspecified),Potency,[1],inactive
same,Potency,[2],inactive
Nc1nc2c(ncn2[C@@H]2O[C@H](COP(=O)(O)OP(=O)(O)OP(=O)(O)O)[C@@H](O)C2O)c(=O)[nH]1 (stereo partly specified),Potency,[1],inactive
same,Potency,[2],inactive
CC1c2ccccc2CN1CC1=NCCN1 (stereo unspecified),Potency,[1],inactive
same,Potency,[2],inactive
O=C(Nc1ccccc1)C12CC1/C(=N\O)c1ccccc1O2 (stereo unspecified),Potency,[1],inactive
same,Potency,[2],inactive
CC(=O)NC1C(OC2OC(CC(O)C3OC([N+]4=CCC(=O)NC4=O)C(O)C3O)C(O)C(O)C2NC(=O)/C=C/CCCCCCCCC(C)C)OC(CO)C(O)C1O (stereo unspecified),Potency,[1],inactive
same,Potency,[2],1 µM (active)
C/C(O)=C1\C(=O)[C@@H]2[C@H]3c4c[nH]c5cccc(c45)C[C@H]3C(C)(C)N2C1=O,Potency,[1],inactive
same,Potency,[2],inactive
N[C@@H](Cn1c2c(c(=O)[nH]c1=O)CCC2)C(=O)O,Potency,[1],inactive
same,Potency,[2],inactive
CC(C)OC(=O)c1cn(Cc2c(F)cccc2F)c2sc(-c3ccc(NC(=O)C(C)C)cc3)c(CN(C)Cc3ccccc3)c2c1=O,Potency,[1],inactive
same,Potency,[2],inactive
NC1(C(=O)O)CCc2cc(P(=O)(O)O)ccc21 (stereo unspecified),Potency,[1],inactive
same,Potency,[2],inactive
COc1cc2ncnc(Nc3ccc(Cl)cc3F)c2cc1OC,Potency,[1],inactive
same,Potency,[2],inactive
CC(N)CCCP(=O)(O)O (stereo unspecified),Potency,[1],inactive
same,Potency,[2],inactive
COc1oc(=O)c2cc(N)ccc2c1Cl,Potency,[1],inactive
same,Potency,[2],inactive
CC(C)NC[C@H](O)c1ccc(NS(C)(=O)=O)cc1,"activity change, negative = inhibition",[3]; at 17.2 µM (top of the series),-5.04% (inactive)
same,"activity change, negative = inhibition",[3]; at 38 µM (top of the series),-0.189% (inactive)
same,Potency,[4],inactive
same,"activity change, negative = inhibition",[5],-7.39% (inactive)
same,"activity, negative = inhibition",[6]; at 17.2 µM (top of the series),-2.38% (inactive)
same,"activity, negative = inhibition",[6]; at 38 µM (top of the series),2.96% (inactive)
same,Potency,[7],> 46 µM (inactive) and > 20.6 µM (inactive)
same,Potency,[8],> 46 µM (inactive) and > 20.6 µM (inactive)
same,Potency,[9],inactive
same,Potency,[10],inactive
same,outcome,[11],inactive
same,Potency,[12],inactive
same,Potency,[13],inactive
same,Potency,[14],inactive
same,Potency,[15],inactive
same,outcome,[16],inactive
same,outcome,[17],inactive
same,"activity change, negative = inhibition",[18]; at 25.7 µM (top of the series),-2.05% (inactive)
same,"activity change, negative = inhibition",[18]; at 57.5 µM (top of the series),-2.56% (inactive)
same,max response,[18]; measured here: cell count channel max response,-18.7% and 20.5%
same,max response,[18]; measured here: lipid channel max response,-18.8% and 17.8%
same,Potency,[19],inactive
same,Potency,[20],inactive
same,Potency,[1],inactive
same,Potency,[2],inactive
CCCC[C@@H](C=O)NC(=O)[C@H](CC(C)C)NC(=O)[C@H](CC(C)C)NC(C)=O (Ac-Leu-Leu-[Nle]-aldehyde),Potency,[1],inactive
same,Potency,[2],inactive
CC(C)C[C@H](NC(=O)[C@H](Cc1ccccc1)NC(=O)CNC(=O)CNC(=O)[C@@H](N)Cc1ccc(O)cc1)C(=O)N[C@@H](CCCN=C(N)N)C(=O)N[C@@H](CCCN=C(N)N)C(=O)N[C@@H](CCC(N)=O)C(=O)N[C@@H](Cc1ccccc1)C(=O)N[C@@H](CCCCN)C(=O)N[C@H](C(=O)N[C@H](C(=O)N[C@H](C(=O)O)[C@@H](C)O)C(C)C)C(C)C,"activity change, negative = inhibition",[1],3.02% [at 6.83 µM] (inactive)
same,"activity change, negative = inhibition",[2],-2% [at 3.88 µM] (inactive)
CC(C)c1ccc2c(c1)CC[C@H]1[C@](C)(CN)CCC[C@]21C,Potency,[1],inactive
same,Potency,[2],inactive
